Measured values from PubChem BioAssay (Tox21).
Results filed as inconclusive are left out. The source made the active and inactive calls. The call rests on the fitted dose curve; in most records, active means well fitted curve in the direction sought with a large enough effect in the repeat runs; inconclusive means weak or mixed curves; inactive means no such curve, though single readings can be large; an effect the other way counts as inactive or inconclusive.

What was measured:
[1] = qHTS RealTime-Glo MT Cell Viability Assay in HEK293 cells - 16 hour (AID 1224872); further: nearly all actives have a fitted effect of over 50% in size; on activity change, negative = cytotoxicity: top concentration of the series differs between compounds
How it was run: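 Tox21 10K qHTS, HEK293, 600 cells/well, RealTime-Glo reagent co-dispensed with cells; 5 h preincubation, compound by pintool, 37 C, luminescence at 0–40 h.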

[2] = qHTS RealTime-Glo MT Cell Viability Assay in HepG2 cells - 8 hour (AID 1224873); further: nearly all actives have a fitted effect of over 55% in size
How it was run: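 HepG2 cells (600/well) mixed with RealTime-Glo MT reagent, settled 5 h at 37 C/5% CO2 before compound addition. Nonlytic NanoLuc luminescence from viable-cell prosubstrate reduction read repeatedly during 40 h treatment at 37 C.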

[3] = A CellTox Green Cytotoxicity Assay to monitor cytotoxicity in HEK293 cells - 24 hour (AID 1224875); further: nearly all actives have a fitted effect of over 45% in size; on activity change: series mostly up to about 77 µM
How it was run: (§1)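 Each value comes from one timepoint of a single continuous run in which HEK293 cells with CellTox Green were exposed to compound for up to 40 h at 37 C, dye fluorescence rising with cell death.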

[4] = qHTS RealTime-Glo MT Cell Viability Assay in HepG2 cells - 32 hour (AID 1224877); further: nearly all actives have a fitted effect of over 55% in size
How it was run: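 Cells + NanoLuc/prosubstrate dispensed (600 cells/well) → 5 h at 37 C/5% CO2 → compounds in DMSO transferred → 40 h incubation at 37 C, luminescence read at 0, 8, 16, 24, 32, 40 h.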

[5] = A CellTox Green Cytotoxicity Assay to monitor cytotoxicity in HepG2 cells - 24 hour (AID 1224878); further: nearly all actives have a fitted effect of over 45% in size
How it was run: (§2)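 Continuous culture of HepG2 cells with a membrane-impermeant DNA dye; rising fluorescence marks dead cells. Compound exposure lasted up to 40 h at 37 C, with reads every 8 h from 0 h.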

[6] = A CellTox Green Cytotoxicity Assay to monitor cytotoxicity in HepG2 cells - 40 hour (AID 1224879); further: nearly all actives have a fitted effect of over 40% in size
How it was run: as §2

[7] = qHTS RealTime-Glo MT Cell Viability Assay in HEK293 cells - 0 hour (AID 1224880); further: nearly all actives have a fitted effect of over 45% in size; on activity change, negative = cytotoxicity: top concentration of the series differs between compounds
How it was run: (§3)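 qHTS format; HEK293 cells with NanoLuc/prosubstrate reagent, 37 C/5% CO2 for 5 h pre-dosing; compounds 23 nL in DMSO; luminescence at each time point reflects viable cells.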

[8] = A CellTox Green Cytotoxicity Assay to monitor cytotoxicity in HEK293 cells - 32 hour (AID 1224881); further: nearly all actives have a fitted effect of over 40% in size
How it was run: as §1

[9] = A CellTox Green Cytotoxicity Assay to monitor cytotoxicity in HepG2 cells - 16 hour (AID 1224876); further: nearly all actives have a fitted effect of over 45% in size
How it was run: as §2

[10] = qHTS RealTime-Glo MT Cell Viability Assay in HEK293 cells - 40 hour (AID 1224874); conditions: RealTime-Glo luminescence; max response: active compounds read low; further: nearly all actives have a fitted effect of over 50% in size
How it was run: as §3
On the % scale 0 is the no-effect control and ±100 the full control effect; potency means the concentration at half of the fitted maximal effect.

OCC(CO)n1cnc(-c2ccc(F)cc2)c1-c1ccnc(Oc2ccccc2)n1
inactive: Potency [1] | Potency [2] | Potency [3] | Potency [4] | Potency [5] | Potency [6] | Potency [7] | Potency [8]

O=C1c2ccccc2C(=O)c2c(O)ccc(O)c21
active: Potency [9] 24.5 µM | Potency [5] 24.5 µM | Potency [6] 24.5 µM
inactive: Potency [1] | Potency [2] | Potency [4] | Potency [7]

O=C(CCS)OCC(COC(=O)CCS)(COC(=O)CCS)COC(=O)CCS
inactive: Potency [2] | Potency [3] | Potency [9] | Potency [4] | Potency [5] | Potency [6] | Potency [7] | Potency [8]

CCCCCCCC/C=C\CCCCCCCC(=O)OCCO
inactive: Potency [2] | max response [10] -0.425% | Potency [3] | Potency [9] | Potency [4] | Potency [5] | Potency [6] | Potency [7] | Potency [8]

Cc1ccc2nc(N)[nH]c(=O)c2c1Sc1ccncc1
inactive: Potency [1] | Potency [3] | Potency [9] | Potency [4] | Potency [5] | Potency [6] | Potency [7]

COc1ccc(-c2cc(C(F)F)nn2-c2ccc(S(N)(=O)=O)cc2)cc1F
inactive: Potency [2] | Potency [3] | Potency [9] | Potency [4] | Potency [5] | Potency [6] | Potency [7] | Potency [8]

CC(C)c1ccc(C#N)cc1
active: Potency [10] 15.5 µM
inactive: Potency [2] | Potency [3] | Potency [4] | Potency [6] | Potency [7] | Potency [8]

COc1ccc(-c2cc(=S)ss2)cc1
inactive: Potency [1] | Potency [2] | Potency [3] | Potency [4] | Potency [5] | Potency [6] | Potency [8]

Nc1cccc2c(N)cccc12
inactive: Potency [3] | Potency [9] | Potency [4] | Potency [5] | Potency [7] | Potency [8]

COC(=O)C1=C(C)NC(C)=C(C(=O)OC(C)(C)CN(C)CCC(c2ccccc2)c2ccccc2)C1c1cccc([N+](=O)[O-])c1 (centres undefined)
inactive: Potency [1] | Potency [3] | Potency [9] | Potency [5] | Potency [6] | Potency [7] | Potency [8]

O=C(O)CCC(=O)OC[C@@H](NC(=O)C(Cl)Cl)[C@H](O)c1ccc([N+](=O)[O-])cc1
active: Potency [9] 9.52 µM | Potency [5] 19 µM | Potency [6] 19 µM
inactive: Potency [1] | Potency [2] | Potency [4]

COc1cc(S(=O)(=O)Nc2ccccc2)c(OC)cc1N
inactive: Potency [1] | Potency [3] | Potency [4] | Potency [5] | Potency [6] | Potency [7] | Potency [8]

COc1cc(NCc2ccc3nc(N)nc(N)c3c2C)cc(OC)c1OC
active: Potency [10] 0.0239 µM
inactive: Potency [2] | Potency [3] | Potency [9] | Potency [4] | Potency [5] | Potency [6] | Potency [7]

CCCCCCCC(=O)OCCCCCC
inactive: Potency [2] | Potency [3] | Potency [4] | Potency [5] | Potency [6] | Potency [7] | Potency [8]

c1ccc(CCCc2ccncc2)cc1
active: Potency [9] 12.3 µM
inactive: Potency [2] | Potency [4] | Potency [7]

CCCCCCCCCCCCCCN(C)C
inactive: viability change, negative = cytotoxic [2] -0.602% [at 15.8 µM] | max response [10] -29.2% | activity change [3] -31.5% [at 15.8 µM, active compounds read high] | cytotoxicity increase [9] -1.78% [at 15.8 µM] | activity change, negative = cytotoxic [4] 5.76% [at 15.8 µM] | cytotoxicity [5] -3.33% [at 15.8 µM] | cytotoxicity increase [6] -7.14% [at 15.8 µM] | activity change, negative = cytotoxicity [7] 0% [at 15.8 µM] | cytotoxicity increase [8] -32.2% [at 15.8 µM]

Cc1ccc2c(c1[N+](=O)[O-])C(=O)c1ccccc1C2=O
inactive: Potency [2] | Potency [3] | Potency [9] | Potency [4] | Potency [5] | Potency [6]

O=[N+]([O-])c1ccc2ncccc2c1
inactive: Potency [1] | Potency [2] | Potency [3] | Potency [4] | Potency [5] | Potency [6] | Potency [7] | Potency [8]

CC(CN(CCN(CC(C)OCCO)CC(C)OCCO)CC(C)OCCO)OCCO (centres undefined)
inactive: Potency [2] | Potency [3] | Potency [4] | Potency [7]
active: Potency [1] 18.8 µM

COc1ccc(/C=C/C(=O)c2ccc(OC)cc2OC)cc1
inactive: Potency [1] | Potency [2] | Potency [3] | Potency [4] | Potency [7] | Potency [8]

O=C(NS(=O)(=O)/C=C/c1ccccc1)c1ccc(F)cc1Cl
active: Potency [5] 54.9 µM | Potency [6] 54.9 µM | Potency [7] 12.3 µM
inactive: Potency [1] | Potency [2] | Potency [3] | Potency [4] | Potency [8]

O=[N+]([O-])C1(Br)COCOC1
active: Potency [1] 38.9 µM | Potency [2] 54.9 µM | Potency [3] 54.9 µM | Potency [4] 49 µM | Potency [5] 54.9 µM | Potency [6] 43.6 µM | Potency [8] 54.9 µM

CNCc1ccc(NC(=O)c2c[nH]c3c2C(=O)CCC3)cc1
inactive: Potency [2] | Potency [3] | Potency [9] | Potency [4] | Potency [5] | Potency [6] | Potency [7] | Potency [8]

CCCCCCCCCCCCCC(=O)OCC(O)CO (centres undefined)
inactive: Potency [1] | Potency [2] | Potency [9] | Potency [4] | Potency [5] | Potency [6] | Potency [7]

CCN(CC)CCOc1ccccc1C(=O)CCc1ccccc1
active: Potency [1] 10.7 µM
inactive: Potency [2] | Potency [3] | Potency [4] | Potency [5] | Potency [6] | Potency [7] | Potency [8]

CCOC(=O)c1c(N)sc2c1CCN(Cc1ccccc1)C2
inactive: Potency [2] | Potency [3] | Potency [9] | Potency [4] | Potency [5] | Potency [6] | Potency [7] | Potency [8]
active: Potency [10] 19 µM

CCCc1nc2c(C)cc(-c3nc4ccccc4n3C)cc2n1Cc1ccc(-c2ccccc2C(=O)O)cc1
inactive: Potency [3] | Potency [9] | Potency [4] | Potency [5] | Potency [6] | Potency [7] | Potency [8]
